Measurements published in publication PMC13541613, “GHT-SELEX demonstrates unexpectedly high intrinsic sequence specificity and complex DNA binding of many human transcription factors”.

What was measured:
Test in all cases: HT-SELEX; 20 mM HEPES pH 7, 140 mM KCl, 5 mM NaCl, 1 mM K2HPO4, 2 mM MgSO4, 100 uM EGTA, ZnSO4, 0.1% Tween20; room temperature, 1 h; high values mean tight binding
Conditions in all cases: protein: ivt; tags: eGFP (N-terminal); dsDNA, one strand shown
[1] = biological target: ZNF721 full-length (Homo sapiens, UniProt Q8TF20-2 1-923)
Outline: (§1)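 The binding signal is a relative k-mer count in selected reads, and higher values mean tighter binding. To obtain these reads, bead-bound tagged transcription factor (full-length or DNA-binding-domain fragment, produced in HEK293 lysate or cell-free extract) was mixed with a randomized 40-base DNA library for 1 h at room temperature in low-stringency HEPES/KCl buffer with Tween20. Bound DNA was recovered by washing and heat elution, PCR-amplified through successive cycles and sequenced on Illumina (~3 million 60 bp reads per sample).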

[2] = biological target: ZNF721 DBD1 (Homo sapiens, UniProt Q8TF20-2 29-461)
Outline: as §1

[3] = biological target: ZNF721 DBD2 (Homo sapiens, UniProt Q8TF20-2 395-923)
Outline: as §1

ZNF721 DBD2, sequence (Q8TF20 383-911): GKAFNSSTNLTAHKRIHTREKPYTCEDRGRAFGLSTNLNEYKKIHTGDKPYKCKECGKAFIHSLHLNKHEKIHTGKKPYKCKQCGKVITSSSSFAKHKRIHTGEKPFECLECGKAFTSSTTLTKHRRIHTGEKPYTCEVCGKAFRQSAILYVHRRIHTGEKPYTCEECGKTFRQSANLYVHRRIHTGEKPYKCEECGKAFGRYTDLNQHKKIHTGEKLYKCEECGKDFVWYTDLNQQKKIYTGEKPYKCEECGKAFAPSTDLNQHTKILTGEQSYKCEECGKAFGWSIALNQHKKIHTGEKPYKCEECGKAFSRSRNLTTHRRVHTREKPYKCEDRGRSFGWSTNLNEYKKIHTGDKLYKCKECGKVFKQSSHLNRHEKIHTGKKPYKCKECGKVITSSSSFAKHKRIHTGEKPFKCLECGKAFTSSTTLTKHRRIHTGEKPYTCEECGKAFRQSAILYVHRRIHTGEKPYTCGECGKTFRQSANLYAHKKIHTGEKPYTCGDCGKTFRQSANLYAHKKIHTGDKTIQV
ZNF721 DBD1, sequence (Q8TF20 17-449): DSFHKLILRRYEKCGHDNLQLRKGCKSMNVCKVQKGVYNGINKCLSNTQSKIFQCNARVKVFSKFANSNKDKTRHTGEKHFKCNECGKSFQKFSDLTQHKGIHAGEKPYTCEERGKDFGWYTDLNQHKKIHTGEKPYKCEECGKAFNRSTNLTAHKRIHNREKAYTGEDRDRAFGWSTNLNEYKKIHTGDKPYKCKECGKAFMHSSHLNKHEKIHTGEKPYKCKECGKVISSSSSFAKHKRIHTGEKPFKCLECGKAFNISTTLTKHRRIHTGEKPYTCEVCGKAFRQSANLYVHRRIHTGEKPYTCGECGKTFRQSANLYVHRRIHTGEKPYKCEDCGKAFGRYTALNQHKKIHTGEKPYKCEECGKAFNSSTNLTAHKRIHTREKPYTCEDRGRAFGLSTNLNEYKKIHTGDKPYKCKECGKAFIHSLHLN
ZNF721 full-length, sequence (Q8TF20 other isoform, or with tags, fused parts or gaps): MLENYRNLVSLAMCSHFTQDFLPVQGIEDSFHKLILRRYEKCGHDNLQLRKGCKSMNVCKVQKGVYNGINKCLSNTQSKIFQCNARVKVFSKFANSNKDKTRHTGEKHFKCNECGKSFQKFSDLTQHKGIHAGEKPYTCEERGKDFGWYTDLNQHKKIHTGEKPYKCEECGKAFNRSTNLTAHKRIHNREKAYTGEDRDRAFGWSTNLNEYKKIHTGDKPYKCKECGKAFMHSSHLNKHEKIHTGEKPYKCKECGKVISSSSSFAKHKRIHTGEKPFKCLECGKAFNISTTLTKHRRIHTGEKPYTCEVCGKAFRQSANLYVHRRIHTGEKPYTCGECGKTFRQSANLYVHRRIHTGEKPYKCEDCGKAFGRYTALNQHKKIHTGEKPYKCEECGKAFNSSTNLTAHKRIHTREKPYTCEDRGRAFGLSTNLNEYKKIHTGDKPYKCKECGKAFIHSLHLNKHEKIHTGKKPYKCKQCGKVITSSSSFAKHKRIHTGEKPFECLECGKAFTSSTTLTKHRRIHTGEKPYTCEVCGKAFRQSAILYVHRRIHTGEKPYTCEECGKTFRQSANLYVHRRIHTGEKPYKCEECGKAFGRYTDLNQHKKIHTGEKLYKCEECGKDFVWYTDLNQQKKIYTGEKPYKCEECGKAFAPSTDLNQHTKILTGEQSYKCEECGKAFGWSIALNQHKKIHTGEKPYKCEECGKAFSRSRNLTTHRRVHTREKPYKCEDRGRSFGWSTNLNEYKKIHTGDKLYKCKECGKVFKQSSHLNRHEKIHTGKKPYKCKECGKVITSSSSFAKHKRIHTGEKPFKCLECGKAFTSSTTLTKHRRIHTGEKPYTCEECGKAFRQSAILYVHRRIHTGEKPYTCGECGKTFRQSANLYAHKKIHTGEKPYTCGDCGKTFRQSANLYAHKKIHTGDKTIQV

Sequence	binding signal [1] [relative 10-mer count]	binding signal [2] [relative 10-mer count]	binding signal [3] [relative 10-mer count]
AAAGCAGCCC	0.134	0.00225	0.133
CGCCACCCCC	0.212	0.00706	0.0024
CCCTCACCCC	0.193	0.00862	0.00276
GGTGGGGGGA	0.186	0.00904	0.00407
CCAAAAAAAA	0.211	0.0171	0.0966
AAAAAAGCAC	0.158	0.0181	0.0367
CCCCTCCACC	0.274	0.0117	0.00851
CCCACCCTCC	0.252	0.0121	0.0115
CCCCCTGCCC	0.154	0.00628	0.00192
CCCCACCCAA	0.134	0.00431	0.00491
AGCTTTTTTC	0.449	0.217	0.00467
GGAGGGGGGA	0.131	0.00601	0.00336
GGTGGGTGGA	0.13	0.00615	0.00611
CCCACCCAGC	0.106	0.00307	0.003
CACCCCACCC	0.31	0.012	0.0036
CACCAACCCC	0.123	0.00404	0.00407
CCCCACCACA	0.148	0.00505	0.00527
CCCCACCAAC	0.136	0.00638	0.00791
CCAGCCCACC	0.12	0.00353	0.00336
GTATGAAGCA	0.171	0.261	0.00132

Sequence	binding signal [1] [relative 10-mer count]	binding signal [2] [relative 10-mer count]	binding signal [3] [relative 10-mer count]
AAACAGCGTA	0.378	0.00115	0.468
CCCCGCCTCC	0.175	0.00738	0.00216
CCCGCGCCCC	0.146	0.00505	0.0018
AAAGCGTACC	0.109	0.0281	0.0144
CAAAAAAAAC	0.123	0.00243	0.0838
CCCCCGCACC	0.146	0.00527	0.00419
GCTTCTTTCC	0.103	0.0866	0.00156
CCACGTCCCC	0.11	0.00376	0.00252
ACCCTCCACC	0.127	0.00482	0.00707
CCCACCGCCC	0.319	0.0135	0.00551
CGCCCACCCC	0.23	0.00913	0.00252
CACCCCCTCC	0.159	0.00899	0.00719
TCCCCCACCA	0.114	0.00527	0.00407
CCCACCGACC	0.127	0.00394	0.00455
CCACCGACCC	0.107	0.00482	0.0036
CCCACACACC	0.114	0.00449	0.00455
TCCCACCCCA	0.147	0.00564	0.00372
AGGGGGGGTG	0.108	0.00422	0.00252
CCCCGCCCCA	0.196	0.0067	0.00228
ACAAAAAACA	0.143	0.00197	0.172

Sequence	binding signal [1] [relative 10-mer count]	binding signal [2] [relative 10-mer count]	binding signal [3] [relative 10-mer count]
CGCCACCACC	0.108	0.00468	0.00384
AAAGCAGCAT	0.31	0.00202	0.366
CTCCCCCACC	0.191	0.0104	0.00348
CGCACCCCCC	0.118	0.00463	0.00276
CCCCCTTCCC	0.122	0.00537	0.00264
TCCCCACCCA	0.122	0.00495	0.00431
CCCACCCCGC	0.212	0.0094	0.00336
CCCCTACCCC	0.199	0.00954	0.00384
CCCGCCCCTC	0.127	0.00633	0.00144
GGGGTGGGAC	0.111	0.00449	0.00108
AAAAAGCGTA	0.178	0.0453	0.0266
CCACCCCCAA	0.118	0.00546	0.00491
ACCCACCCGC	0.102	0.00316	0.00276
CCCCCCGCCA	0.113	0.00445	0.00372
CCAAAAAAAC	0.106	0.0017	0.082
AAAAGCTGCA	0.114	0.0533	0.00312
AGAAAAAAAG	0.118	0.0217	0.035
CACCCACCCA	0.192	0.00835	0.00503
CCCCCGCCTC	0.119	0.00509	0.0036
CCGCCCCTCC	0.151	0.00624	0.00312
